Measurements taken from the supplement of paper PMC4022240.
± gives the standard deviation.

What was measured:
Assay in all cases: peptide microarray binding signal (635 nm), min-max normalized on array (fraction of array maximum); higher = stronger binding
Conditions in all cases: peptide region: H3 11-23
[1] = target: T1, HaloTag-ATRX ADD domain (163-292)
T1 chain: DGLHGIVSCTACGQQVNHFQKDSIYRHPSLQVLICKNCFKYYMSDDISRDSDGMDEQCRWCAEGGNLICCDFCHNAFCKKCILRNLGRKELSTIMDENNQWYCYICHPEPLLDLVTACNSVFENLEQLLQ
Procedure, shortened: (§1)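 Within each library, mean intensities of triplicate spots were min-max scaled to give the binding signal. The spots were histone 13-mer peptide–cellulose conjugates on nitrocellulose with a Cy3 tracer, blocked overnight at 4°C. They were then probed for 1 h at 4°C using biotin-labelled HaloTag reader fusions (10 nM to 1 μM) with streptavidin-Alexa Fluor 647 or rabbit histone antibodies (1:10,000 to 1:2,000) with anti-rabbit Alexa 647, and scanned at 635 nm for signal and 532 nm for misprints on an Axon GenePix 4000B.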

[2] = target: HaloTag-ING2 PHD (mouse Ing2 200-280)
Procedure, shortened: as §1

[3] = target: anti-H3K4me3 antibody ab8580
Procedure, shortened: as §1

[4] = target: anti-H3K9me3 antibody ab8898
Procedure, shortened: as §1

[5] = peptide modifications: H3R17me2a H3K18me1, binder concentration: 1:2,000 dilution
[6] = peptide modifications: H3R17me2a H3K18me1, binder concentration: 1:10,000 dilution
[7] = peptide modifications: H3R17me2a H3K18me2, binder concentration: 1:2,000 dilution
[8] = peptide modifications: H3R17me2a H3K18me2, binder concentration: 1:10,000 dilution
[9] = peptide modifications: H3R17me2a H3K18me3, binder concentration: 1:2,000 dilution
[10] = peptide modifications: H3R17me2a H3K18me3, binder concentration: 1:10,000 dilution
[11] = peptide modifications: H3R17me2a, binder concentration: 1:2,000 dilution
[12] = peptide modifications: H3R17me2a, binder concentration: 1:10,000 dilution
[13] = peptide modifications: H3R17me2s H3K18ac, binder concentration: 1:2,000 dilution
[14] = peptide modifications: H3R17me2s H3K18ac, binder concentration: 1:10,000 dilution

Binder: TGGKAPRKQLATK [H3 11-23 T G G K A P Rme2a Kme Q L A T K]
- peptide microarray binding signal ([1]; peptide modifications: H3R17me2a H3K18me1, binder concentration: 50 nM): 0.0073 ± 0.00016
- peptide microarray binding signal ([1]; peptide modifications: H3R17me2a H3K18me1, binder concentration: 500 nM): 0.0126 ± 0.0004
- peptide microarray binding signal ([2]; peptide modifications: H3R17me2a H3K18me1, binder concentration: 10 nM): 0.00949 ± 0.00068
- peptide microarray binding signal ([2]; peptide modifications: H3R17me2a H3K18me1, binder concentration: 100 nM): 0.0322 ± 0.008
- peptide microarray binding signal [3, 5]: 0.00823 ± 0.0013
- peptide microarray binding signal [3, 6]: 0.00496 ± 0.00085
- peptide microarray binding signal [4, 5]: 0.00281 ± 0.00028
- peptide microarray binding signal [4, 6]: 0.00173 ± 1.7e-05

Binder: TGGKAPRKQLATK [H3 11-23 T G G K A P Rme2a Kme2 Q L A T K]
- peptide microarray binding signal ([1]; peptide modifications: H3R17me2a H3K18me2, binder concentration: 50 nM): 0.00937 ± 0.0035
- peptide microarray binding signal ([1]; peptide modifications: H3R17me2a H3K18me2, binder concentration: 500 nM): 0.011 ± 0.00034
- peptide microarray binding signal ([2]; peptide modifications: H3R17me2a H3K18me2, binder concentration: 10 nM): 0.0112 ± 0.0018
- peptide microarray binding signal ([2]; peptide modifications: H3R17me2a H3K18me2, binder concentration: 100 nM): 0.0143 ± 0.00077
- peptide microarray binding signal [3, 7]: 0.00423 ± 0.00094
- peptide microarray binding signal [3, 8]: 0.0032 ± 0.00019
- peptide microarray binding signal [4, 7]: 0.00186 ± 6.1e-05
- peptide microarray binding signal [4, 8]: 0.001787 ± 1.7e-05

Binder: TGGKAPRKQLATK [H3 11-23 T G G K A P Rme2a Kme3 Q L A T K]
- peptide microarray binding signal ([1]; peptide modifications: H3R17me2a H3K18me3, binder concentration: 50 nM): 0.0133 ± 0.00073
- peptide microarray binding signal ([1]; peptide modifications: H3R17me2a H3K18me3, binder concentration: 500 nM): 0.0186 ± 0.0037
- peptide microarray binding signal ([2]; peptide modifications: H3R17me2a H3K18me3, binder concentration: 10 nM): 0.0148 ± 0.0037
- peptide microarray binding signal ([2]; peptide modifications: H3R17me2a H3K18me3, binder concentration: 100 nM): 0.0224 ± 0.0093
- peptide microarray binding signal [3, 9]: 0.284 ± 0.098
- peptide microarray binding signal [3, 10]: 0.305 ± 0.1
- peptide microarray binding signal [4, 9]: 0.0475 ± 0.015
- peptide microarray binding signal [4, 10]: 0.0213 ± 0.0043

Binder: TGGKAPRKQLATK [H3 11-23 T G G K A P Rme2a K Q L A T K]
- peptide microarray binding signal ([1]; peptide modifications: H3R17me2a, binder concentration: 50 nM): 0.0047 ± 0.00017
- peptide microarray binding signal ([1]; peptide modifications: H3R17me2a, binder concentration: 500 nM): 0.00767 ± 0.00072
- peptide microarray binding signal ([2]; peptide modifications: H3R17me2a, binder concentration: 10 nM): 0.00328 ± 9.3e-05
- peptide microarray binding signal ([2]; peptide modifications: H3R17me2a, binder concentration: 100 nM): 0.00921 ± 0.0033
- peptide microarray binding signal [3, 11]: 0.001001 ± 8.5e-06
- peptide microarray binding signal [3, 12]: 0.000742
- peptide microarray binding signal [4, 11]: 0.00116 ± 7.7e-05
- peptide microarray binding signal [4, 12]: 0.00156 ± 3e-05

Binder: TGGKAPRKQLATK [H3 11-23 T G G K A P Rme2s Kac Q L A T K]
- peptide microarray binding signal ([1]; peptide modifications: H3R17me2s H3K18ac, binder concentration: 50 nM): 0.00658 ± 0.00084
- peptide microarray binding signal ([1]; peptide modifications: H3R17me2s H3K18ac, binder concentration: 500 nM): 0.0081 ± 0.0003
- peptide microarray binding signal ([2]; peptide modifications: H3R17me2s H3K18ac, binder concentration: 10 nM): 0.00776 ± 0.00012
- peptide microarray binding signal ([2]; peptide modifications: H3R17me2s H3K18ac, binder concentration: 100 nM): 0.0133 ± 0.00095
- peptide microarray binding signal [3, 13]: 0.00415 ± 0.00025
- peptide microarray binding signal [3, 14]: 0.00468 ± 0.00016
- peptide microarray binding signal [4, 13]: 0.00156 ± 4.6e-05
- peptide microarray binding signal [4, 14]: 0.001441 ± 1.4e-05
